Tau fluor cs: counter-screen for tau fibril formation inhibitors | hit rate 0.93% among 280,000 | Potency, µM (highest dose often 57.7 µM), for inactives: top-dose activity change, negative = decrease | tau K18 P301L Alexa594 fluorescence, heparin fibrillization | AID 1463; further: potency means the concentration at half of the fitted maximal effect; nearly all actives have a fitted effect of over 55% in size
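Human K18 P301L tau (15 uM unlabeled plus 0.24 uM Alexa 594-labeled, final) in 100 mM sodium acetate pH 7 was mixed with compound and 20 uM heparin and incubated 6 hr at 37 C.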
TexasRed fluor: alters Texas Red total fluorescence, flagging assay interference; TRb/SRC2 Texas Red total fluorescence interference; Potency, µM (doses to about 106 µM), inactives show top-dose fluorescence change, negative = quenching; hit rate 0.29% among 280,000; active means well fitted curve in either direction with a large enough effect; inconclusive means small, poorly fitted or top-dose-only effect; further: potency means the concentration at half of the fitted maximal effect
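Human TRb ligand-binding domain at 0.6 uM with 20 nM Texas Red SRC2 peptide in Tris buffer containing 1 uM T3 and 5% DMSO, incubated with compound 5 h at ambient temperature. Total fluorescence (555/632 nm) calculated as parallel + 2 × perpendicular.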
PNC assembly inh: blocks assembly of the perinucleolar compartment | PC3M PTB-GFP, PNC prevalence imaging, 16 h; hits give low values | activity change (PNC), negative = inhibition, % at 10 µM | hit rate 3.1% among 140,000 | AID 2417;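 active means readout at or below -70, meaning at least 70% loss of cells showing the perinucleolar compartment, a nuclear body marking cancer cells; inconclusive means readout between -30 and a set limit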;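 further: plate controls were DMSO wells for no effect and camptothecin positive control wells for full effect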
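Read-out is percentage of cells bearing a perinucleolar compartment, from automated 20x imaging of fixed, Hoechst-stained PC3M PTB-GFP cells. Cells were seeded 4 h, then exposed 16 h to compound (23 nl of library stock) in duplicate plates.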
Tau fibril ThT: inhibitors of human tau fibril formation, thioflavin T binding. hit rate 2.1% among 270,000. Potency, µM (series often up to 57.4 µM), inactives show at the highest dose activity, negative = inhibition, usual class: inhibitors. recombinant tau K18 P301L, heparin-induced fibrillization, ThT fluorescence. AID 1460; further: potency means the concentration at half of the fitted maximal effect; nearly all actives have a fitted effect of over 55% in size
Target sequence (P10636 561-689 P618L limits assumed): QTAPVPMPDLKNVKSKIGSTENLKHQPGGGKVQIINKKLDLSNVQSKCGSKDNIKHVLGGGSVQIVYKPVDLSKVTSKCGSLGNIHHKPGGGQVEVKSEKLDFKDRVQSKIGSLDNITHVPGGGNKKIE
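ThT emission at 510 nm, taken 1 hr after adding 30 uM dye, quantifies aggregates formed when 20 uM heparin acts on human tau K18 P301L for 6 hr at 37 C.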
Tau fibril FP: tau fibrillization inhibition (FP); Potency, µM (doses to about 57.7 µM), for the others: at the highest dose activity, negative = inhibition, hits mostly inhibitors; hit rate 0.39% among 280,000; K18 P301L tau heparin fibrillization, Alexa594 FP, 6 h; further: potency means the concentration at half of the fitted maximal effect; nearly all actives have a fitted effect of over 55% in size
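Read-out: fluorescence polarization of Alexa 594-labeled tau (0.24 uM), 555 nm excitation, 632 nm emission. Mixtures held 15 uM unlabeled K18 P301L, compound and 20 uM heparin, pH 7 acetate buffer, incubated 6 hr at 37 C.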
TRb SRC2 PPI: TRbeta-SRC2 interaction inhibition; P10828; TRbeta-SRC2 peptide binding, fluorescence polarization; receptor liganded with 1 µM T3; hit rate 0.065% among 280,000; Potency, µM (doses to about 106 µM), for inactives: at the top dose activity change, negative = inhibition, most hits filed as inhibitors; AID 1469;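 further: potency means the concentration at half of the fitted maximal effect; plate controls were bound peptide for no effect and peptide without receptor for full effect; nearly all actives have a fitted effect of over 50% in size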
Target sequence (P10828 whole entry, looked up): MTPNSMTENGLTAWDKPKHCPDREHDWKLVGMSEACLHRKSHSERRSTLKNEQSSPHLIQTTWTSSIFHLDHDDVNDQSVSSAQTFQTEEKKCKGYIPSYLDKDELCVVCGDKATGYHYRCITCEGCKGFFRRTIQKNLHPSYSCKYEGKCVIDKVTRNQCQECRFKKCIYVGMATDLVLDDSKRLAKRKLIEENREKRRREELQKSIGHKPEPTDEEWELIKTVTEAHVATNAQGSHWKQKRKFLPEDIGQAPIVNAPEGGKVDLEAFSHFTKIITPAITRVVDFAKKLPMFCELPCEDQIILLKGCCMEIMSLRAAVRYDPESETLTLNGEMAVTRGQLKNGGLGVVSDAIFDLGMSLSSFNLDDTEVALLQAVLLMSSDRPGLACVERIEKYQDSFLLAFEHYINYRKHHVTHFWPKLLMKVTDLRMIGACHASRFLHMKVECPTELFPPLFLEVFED
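Quantitative HTS by FP: 0.6 uM TRb LBD, 20 nM labeled SRC2 20-mer, 1 uM T3, 5% DMSO; 5 hr ambient incubation; % activity per concentration and potencies from concentration series.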
* marks the source's active call; other numbers are inactive results; u = inconclusive; x = not tested or not shown; [ ] = dose if it differs, or a comment. Shown are actives, neighbours in structure and some others; about 4.6% of the full set was active somewhere. Unless noted, the call rests on the fitted dose curve; in most records, active means well fitted curve in the direction sought with a large enough effect; inconclusive means small, poorly fitted or top-dose-only effect, or another doubt; inactive means no such curve, though single readings can be large; an effect the other way counts as inactive or inconclusive. Unless noted, on the % scale 0 is the no-effect control and ±100 the full control effect.

SMILES	Tau fluor cs	TexasRed fluor	PNC assembly inh	Tau fibril ThT	Tau fibril FP	TRb SRC2 PPI
O=S(=O)(NCc1cn2ccccc2n1)c1cc(F)ccc1F	0%	0%	-100*	-5%	-3%	-2%
O=C(COc1ccccc1)Nc1nnc(S(=O)(=O)Nc2ccccc2)s1	u	0.05µM*[quencher]	x	u	-8%	-22%
C/C(=N\NC(=O)c1cc(-c2cccnc2)nc2ccccc12)c1ccccc1O	1%	3.2µM*[quencher]	37	3%	4%	-19%[53 µM]
Cc1cc(C(=O)N2CCCC(CNS(=O)(=O)c3cccs3)C2)nn1C (stereo not drawn)	-7%	-2%	x	-5%	1%	-8%
CC(O)Cn1c(=O)c2c(nc(Br)n2Cc2ccccc2)n(C)c1=O (stereo not drawn)	-3%	3%	-119*	-6%	-2%	-9%
COC(CNC(=O)CNC(=S)N(CCCN1CCOCC1)Cc1cccs1)OC	4%	0%	x	0%	0%	-4%
CCOc1ccc(NC(=O)Cn2sc3nc(C)cc(C)c3c2=O)cc1	-25%	-5%	x	13µM*	20µM*	-3%
COc1ccc(Nc2cc(C(=O)NCCCN3CCN(C)CC3)c3ccccc3n2)c(OC)c1	-27%	-2%	61	u	12%	7%
CCOC(CC(=O)NNC(=O)c1c(-c2c(Cl)cccc2Cl)noc1C)OCC	-1%	-2%	x	-3%	-4%	-3%
CCn1c(O)c(N=NC(=O)CNC(=O)c2ccco2)c2ccccc21	-3%	11%	19	-16%	1%	3%
Cc1ccc(S(=O)(=O)N2CCN(S(=O)(=O)N3CCCCC3)CC2)cc1	4%	-7%	44	8%	5%	3%
O=C(Nc1ccc(Cl)cc1)Nc1ccccc1NS(=O)(=O)c1cccs1	14µM*[quencher]	0%	8	u	u	1%
Cc1cc(C)c(NC(=O)C(C)n2nnc3sc(-c4ccccc4)cc3c2=O)c(C)c1 (stereo not drawn)	-8%	-1%	x	u	-15%	-5%
S=C(NCc1ccc(Cl)c(Cl)c1)Nc1ccc2c(c1)OCO2	16µM*[quencher]	-1%	12	u	u	-12%
O=C(CSc1nc2ccccc2[nH]1)NC1CCS(=O)(=O)C1 (stereo not drawn)	1%	3%	25	5%	-2%	6%
CN(C)S(=O)(=O)c1cccc(NC(=S)Nc2cc(Cl)cc(Cl)c2)c1	u	-4%	35	-11%	25µM*	-5%
O=C(Cc1c[nH]c2ccccc12)N/N=C/c1ccccc1O	-24%	-7%	x	u	-5%	-8%
O=C(Cc1ccccc1)Nn1c(O)c(/C=C2\C=Nc3ccccc32)sc1=S	7.9µM*[quencher]	-4%	4	2.5µM*	u	4%
Cc1cc(N2CCN(C(=O)OC(C)(C)C)CC2)n2ncnc2n1	1%	-1%	-88*	-8%	-3%	-6%
O=C(CSc1nnc(-c2ccco2)n1Cc1ccco1)NCc1ccccc1	-13%	-6%	-94*	-11%	-10%	-4%
CC(C)Nc1cc(N2CCN(C3CCCCC3)CC2)c2noc3c2c1C(=O)c1ccccc1-3	u	2%	x	u	-3%	-3%
Cc1ccc2cc(CN(Cc3ccccc3)Cc3nnnn3C3CCCC3)c(=O)[nH]c2c1	-19%	-2%	34	-13%	-6%	-7%
CCOc1cccc(-c2nnc(SCC(=O)Nc3ccc(OC)c(OC)c3)n2N)c1	-4%	1%	-108*	-13%	-4%	3%
CC(C)=NNc1nc(-c2ccc(N3C(=O)CCC3=O)cc2)cs1	u	-1%	x	18µM*	u	-6%
Cc1ccc(C)c(NC(=O)CN2CCN(C3CCCCC3)C(=O)C2=O)c1	5%	-3%	x	1%	12%	-2%
SMILES	Tau fluor cs	TexasRed fluor	PNC assembly inh	Tau fibril ThT	Tau fibril FP	TRb SRC2 PPI
COc1ccc(/C=N/Nc2nnc(-c3ncc[nH]3)c3ccccc23)cc1	-21%	-5%	15	u	6%	10%
O=C(CCCc1ccccc1)N1CCN(c2ccc([N+](=O)[O-])cc2)CC1	-20%	-1%	53	2.2µM*	-5%	8%
CN(C)c1ccc(/C=C/c2cc[n+](C)cc2)cc1	14µM*[fluorescent]	45µM*[fluorescent]	1	4µM*	u	u
Cc1ccccc1NCC(=O)N/N=C\c1ccc2c(c1)OCO2	-29%	-1%	x	u	-7%	2%
CCOC(=O)c1cccc(NC(=O)N2CC=C(c3c[nH]c4ccccc34)CC2)c1	13µM*[quencher]	0%	x	u	-6%	-2%
O=C(Nc1nnc(S(=O)(=O)N2CCc3ccccc32)s1)c1ccccc1Cl	-5%	9%	x	u	-9%	-2%
C=CCNC(=O)c1ccc(CNS(=O)(=O)c2ccc(NC(C)=O)cc2)cc1	-2%	-3%	26	-6%	2%	-19%
NC(=O)CC(NC(=O)c1ccccc1)c1ccc(NCC2CC2)c([N+](=O)[O-])c1 (stereo not drawn)	-14%	0%	x	u	6%	-3%
OC[C@H]1O[C@@H](n2cnc3c(NC4CCCCC4)ncnc32)[C@H](O)[C@@H]1O	-7%	-7%	x	-4%	-5%	-2%
COc1cc(/C=C2/SC(=Nc3ccc(O)cc3)NC2=O)cc(OC)c1O	-1%	-13%	x	u	15%	5%
CCOC(=O)c1c(C)[nH]c(C(=O)OC)c1CCC(=O)OC	-4%	-4%	63	-2%	-8%	0%
COCCn1nnnc1CN1CCC(NC(=O)c2ccc(Br)cc2)CC1	3%	-6%	-100*	2%	3%	-3%
O=c1[nH]c2ccc(NC(=S)Nc3ccc(F)cc3)cc2[nH]1	-22%	5%	x	u	-1%	1%
C/C(=N\NC(=O)CNc1ccc(F)cc1)c1cc2ccccc2o1	-22%	-1%	x	u	u	5%
Cc1cccc(-n2c(O)c(C=Nc3cccc(O)c3)c3ccccc3c2=O)n1	-20%	0%	x	-13%	-2%	7%
COc1ccc(C2CC(c3ccccc3)=NN2c2ccc(S(N)(=O)=O)cc2)cc1 (stereo not drawn)	u	-1%	x	u	8%	2%
C(=N\NC1=Nc2cccc3cccc1c23)/c1cccnc1	-26%	-8%	x	2.8µM*	13%	5%
Cc1ccc(S(=O)(=O)Oc2ccc(/C=N/NC(=O)c3nn(C)cc3Cl)cc2)cc1	-29%	-1%	-100*	u	2%	-3%
FC(F)(F)c1cccc(NC(=S)NC(c2ccccc2)c2ccccc2)c1	u	0%	-27	-5%	-18%	4%
N#CC1=C2SCN(c3ccc(F)cc3)CN2C(=O)CC1c1cccc(F)c1 (stereo not drawn)	u	-4%	29	16µM*	u	3%
